Compounds without any hit were thinned out: in the full panel of roughly 83,000, 20% have a hit.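 Each cell line was grown in a 96-well plate and treated with one concentration of compound for 48 hours. Values below 10 were considered active.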 A number with no mark means an inactive call. Calls of active or inactive are those of the source.
Columns and labels:
Experiment in all cases: NCI-60 one-dose screen, 48 h (100 = growth as untreated, 0 = no growth, -100 = all killed)
Conditions in all cases: 10 µM
RPMI-8226 leukemia = system: RPMI-8226 leukemia
OVCAR-8 ovarian = system: OVCAR-8 ovarian
OVCAR-5 ovarian = system: OVCAR-5 ovarian
OVCAR-4 ovarian = system: OVCAR-4 ovarian
SK-OV-3 ovarian = system: SK-OV-3 ovarian
IGROV1 ovarian = system: IGROV1 ovarian
OVCAR-3 ovarian = system: OVCAR-3 ovarian
HS 578T breast = system: HS 578T breast
NCI/ADR-RES ovarian = system: NCI/ADR-RES ovarian
T-47D breast = system: T-47D breast
MDA-MB-435 melanoma = system: MDA-MB-435 melanoma
SW-620 colon = system: SW-620 colon
MCF7 breast = system: MCF7 breast
HCT-116 colon = system: HCT-116 colon
HCC-2998 colon = system: HCC-2998 colon
KM12 colon = system: KM12 colon
BT-549 breast = system: BT-549 breast

Row | Compound | growth (RPMI-8226 leukemia) | growth (OVCAR-8 ovarian) | growth (OVCAR-5 ovarian) [%] | growth (OVCAR-4 ovarian) | growth (SK-OV-3 ovarian) | growth (IGROV1 ovarian) | growth (OVCAR-3 ovarian) | growth (HS 578T breast) | growth (NCI/ADR-RES ovarian) | growth (T-47D breast) | growth (MDA-MB-435 melanoma) | growth (SW-620 colon) | growth (MCF7 breast) | growth (HCT-116 colon) | growth (HCC-2998 colon) | growth (KM12 colon) | growth (BT-549 breast)
1 | O=[N+]([O-])c1cccc(-c2ncc(-c3ccc(Cl)cc3Cl)[nH]2)c1 | -8.35% (active) | 83.5% | 117 | 70% | 115% | 26.6% | 59.8% | 44.9% | 97.2% | 79% | 76.5% | -88% (active) | -8.38% (active) | 13.5% | 58.1% | 15.7% | –
2 | O=C(Nc1ccncc1)C(=O)c1cn(S(=O)(=O)c2ccc(F)cc2)c2ccccc12 | 15.5% | 30% | 72.4 | 66.9% | 91.2% | 26.8% | -21.9% (active) | 50.4% | 2.06% (active) | 52.5% | -20.3% (active) | – | 12.6% | 11.6% | 61.6% | 18.1% | 36.9%
3 | O=C1/C(=C\c2ccc(F)cc2)CN(C(=O)c2ccccc2F)C/C1=C\c1ccc(F)cc1 | -35.8% (active) | 1.61% (active) | 21.6 | -5.48% (active) | 11.1% | -38.4% (active) | -29.8% (active) | 11.8% | 11.5% | 40.1% | -47.4% (active) | – | -72.1% (active) | -75% (active) | -83.8% (active) | – | -43.2% (active)
4 | CCOC(=O)C1(CC(C)C)CCOC1=O (centres undefined) | 95.6% | 93.8% | 97 | 95.5% | 101% | 119% | 104% | 110% | 98.8% | 99% | 104% | – | 93.5% | 107% | 106% | 99.3% | 105%
5 | COc1cc2nc(Nc3cccc(C(=O)O)c3)nc(N)c2cc1OC | 307% | 105% | 114 | 103% | 107% | 16.4% | 101% | 93.4% | 133% | 105% | 107% | 96.3% | 97.8% | -100% (active) | 135% | 108% | –
6 | CN1CCC(CNc2cc(C3(C(=O)Nc4cc(C(=O)Nc5ccc(Cl)c(C(F)(F)F)c5)ccc4F)CC3)ncn2)CC1 | -32% (active) | 44.3% | 71.6 | 81.1% | 45.9% | 54.8% | 29.4% | 13.6% | 86.7% | 63.7% | -53.1% (active) | – | -43% (active) | 8.41% (active) | 22.8% | 36.1% | 52.5%
7 | Clc1ccc(-c2cn(-c3ccccc3)c(-c3ccccc3)n2)c(Cl)c1 | 16% | 9.55% (active) | 16.4 | -100% (active) | 25.1% | -26.3% (active) | -84% (active) | -20.3% (active) | 13.6% | -17.6% (active) | -37.2% (active) | – | 5.1% (active) | -100% (active) | 13.7% | -88% (active) | -12.7% (active)
8 | COc1ccc(-c2nn(-c3cccc(NC(=O)Nc4cc(C(F)(F)F)cc(C(F)(F)F)c4)c3)cc2-c2ccncc2)cc1Cl | -25.1% (active) | 1.12% (active) | 18.7 | 16.4% | 8.88% (active) | 4.91% (active) | 5.75% (active) | 0.225% (active) | 5.83% (active) | 2.31% (active) | -42.8% (active) | – | 0.561% (active) | -22% (active) | 8.03% (active) | -2.5% (active) | -1.8% (active)
9 | CCCCCCc1cc(N=Nc2ccc(S(=O)(=O)Nc3cc(C)nc(C)n3)cc2)c(O)cc1O | 95.5% | 99.7% | 113 | 108% | 101% | 96.2% | 109% | 110% | 99.9% | 93.9% | 100% | – | 92.7% | 86.3% | 101% | 104% | 89.9%
10 | O=C(Nc1ccncc1)C(=O)c1cn(S(=O)(=O)c2cccc3ccccc23)c2ccccc12 | 43.1% | 92.4% | 102 | 79.6% | 87.9% | 73.8% | 88.2% | 100% | 78.4% | 70.9% | -7.64% (active) | 71.4% | 52.3% | 45.8% | 64.8% | 55% | –
11 | O=C(Nc1ccncc1)C(=O)c1cn(S(=O)(=O)c2cc(Cl)cc(Cl)c2)c2ccccc12 | 57.1% | 69.1% | 89 | 75.5% | 97.2% | 57.6% | 59.7% | 69.6% | 55.3% | 56.8% | 8.83% (active) | 64.9% | 43.9% | 51.4% | 65.7% | 55.3% | –
12 | O=C(Nc1ccc(Cl)c(Cl)c1)Nc1c(Oc2ccc(Cl)c(Cl)c2)ccc(Cl)c1S(=O)(=O)O | 14.9% | 27.7% | 53.7 | 65.6% | 22.4% | 30.4% | -9.85% (active) | -5.79% (active) | 2.06% (active) | 51.4% | -31.4% (active) | 23.6% | 24.6% | 23.5% | 25.2% | 33.2% | –
13 | Cc1cccc(Cl)c1NC(=O)c1ccc2nc(NC(=O)NC3CCN(C)CC3)sc2c1 | 87.7% | 94.6% | 71.1 | 99.5% | 61.8% | 86% | 116% | 48.6% | 106% | 66% | 82.9% | – | 94% | 81.9% | 105% | 105% | 98.2%
14 | C#Cc1ccc(-n2c(/C=C/c3ccc(Cl)c(F)c3)nc3ncccc3c2=O)cc1 | -14.9% (active) | -17.4% (active) | 24.1 | -88.5% (active) | -7.71% (active) | -54.5% (active) | -79.8% (active) | 13.8% | 1.19% (active) | -39% (active) | -3.46% (active) | – | 3.48% (active) | -52.8% (active) | -84.3% (active) | – | 10.7%
15 | Cc1nc2c(c(=O)[nH]1)OCN(Cc1ccccc1)C2 | 101% | 99.1% | 109 | 96.1% | 93.7% | 100% | 103% | 109% | – | 97.8% | 112% | – | 102% | 100% | 104% | 104% | 102%
16 | O=C(Nc1cccc(-n2cc(-c3ccncc3)c(-c3ccc(O)c(Cl)c3)n2)c1)c1ccc(Cl)c(Cl)c1 | 18.1% | 35.7% | 109 | 67% | 80.9% | 60.7% | 81.7% | 53.8% | – | 36% | 47.2% | 28.2% | 35.5% | 44.4% | 54.3% | 43.9% | 68.5%
17 | COc1ccc2c(c1)sc1nc(-c3ccccc3)c(-c3ccsc3)n12 | 15.2% | 30.8% | 51.6 | 62.8% | 23.5% | 31.1% | -51.6% (active) | 3.75% (active) | 9.35% (active) | 57% | -39.6% (active) | 19.4% | 13.5% | 30.8% | 11.6% | 19.4% | –
18 | O=[N+]([O-])c1cccc(N=Cc2ccc3c(c2)OCO3)c1 | 104% | 97.3% | 116 | 104% | 110% | 109% | 112% | 116% | – | 103% | 102% | 108% | 103% | 106% | 98.3% | 112% | –
19 | COc1cccc(C(=O)Nc2ccc(CN3CCc4nc5cc(OC)c(OC)cc5cc43)cc2)c1 | 40% | 46.8% | 64.8 | 57.1% | 74.2% | 31.8% | 53.1% | 61.2% | – | 32.4% | 39.5% | – | 12% | 38.9% | 14.1% | 16.4% | 65%

Reference: PubChem BioAssay (NCI)
